Measured values: PubChem BioAssay (NCI)
Compounds without any hit were thinned out: in the full panel of roughly 79,000, 15% have a hit. A number with no mark means an inactive call. Active and inactive are the calls of the source. No stated cut-off is given here; in the data, active means growth inhibition above about 70%; inactive means the rest.

Assay: NCI Yeast Anticancer Drug Screen. Data for the cln2 rad14 strain (AID 165);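 further: 0% = growth equal to vehicle treated cultures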
Conditions: S. cerevisiae cln2 rad14 strain, hits give high values
Method: Growth inhibition of yeast strains with defined genetic alterations is measured as a screen for potential anti-cancer activity. Selected strains with alterations in DNA damage repair or cell cycle control were exposed to compounds and growth inhibition was measured relative to vehicle treated controls. The strain used in this assay is cln2 rad14

[1] = at 5.0 µM (retest, dose inferred, filed as 0.5)
[2] = at 50.0 µM (retest, dose inferred, filed as 5.0)

SMILES | growth inhibition [1] | growth inhibition [2] | growth inhibition (at 50.0 µM)
COc1cc(CC2CC(c3ccc4c(c3)OCO4)OC2=O)cc(OC)c1OC (configuration not stated) | -1% | 7% | 1.35%
O=C1c2ccccc2C(=O)c2c(NC3CCCCC3)ccc(Nc3ccc(S(=O)(=O)O)cc3)c21 | -13% | -4% | 59%
COc1ccc2nc3cccc([N+](=O)[O-])c3c(NCCN(CCO)CCO)c2c1 | 81% (active) | 96% (active) | 83.2% (active)
O=[N+]([O-])c1cccc([N+](=O)[O-])c1S(=O)(=O)c1ccccc1 | -8% | 76% (active) | 34.8%
C(CCSC1=NCCN1)CSC1=NCCN1 (tested in a mixture with another compound) | 16% | 98% (active) | 97.6% (active)
CN(C)c1ccc(Sc2ccc3nc(N)nc(N)c3c2)cc1 | 24% | 6% | 25.4%
CC(=O)Nc1ccc(/C=C(\C#N)c2ccc(C)cc2)cc1 | 63% | 2% | 19.2%
OC(c1ccc(F)cc1)(c1ccc(F)cc1)C1CC1 | 41% | 73% (active) | 28.9%
CC(/C=C/c1ccc2c(c1)OCO2)[N+](=O)[O-] (configuration not stated) | -13% | 98% (active) | 99.2% (active)
Cc1cccc2c(C(O)CBr)cc(-c3ccc(Cl)cc3)nc12 (configuration not stated) | -10% | 95% (active) | 92.8% (active)
CC1=NN(c2cccc(Cl)c2)C(=O)C1 | 39% | 62% | 27.2%
O=C(O)c1ccccc1NC(=S)c1ccccc1 | 27% | 54% | 1%
Cc1ccc(S(=O)(=O)Oc2cc(Cl)c(Cl)cc2Cl)cc1 | 4% | 3% | -9.8%
O=C(/C=C/c1cccc(Br)c1)c1cccs1 | 11% | 97% (active) | 46.5%
